Screening results as filed in PubChem BioAssay.
This is a sample that favours compounds with a hit; in the whole collection about 3.5% have one here.
UGM FP inh: inhibitors of M. tuberculosis UDP-galactopyranose mutase; actives 0.06% (n = 320,000); purified UGM, fluorescence polarization probe displacement; P9WIQ1; inhibition, % at 10 µM; in the data active means inhibition above about 10%, passing the limit was not always enough
Target sequence (P9WIQ1 whole entry, looked up): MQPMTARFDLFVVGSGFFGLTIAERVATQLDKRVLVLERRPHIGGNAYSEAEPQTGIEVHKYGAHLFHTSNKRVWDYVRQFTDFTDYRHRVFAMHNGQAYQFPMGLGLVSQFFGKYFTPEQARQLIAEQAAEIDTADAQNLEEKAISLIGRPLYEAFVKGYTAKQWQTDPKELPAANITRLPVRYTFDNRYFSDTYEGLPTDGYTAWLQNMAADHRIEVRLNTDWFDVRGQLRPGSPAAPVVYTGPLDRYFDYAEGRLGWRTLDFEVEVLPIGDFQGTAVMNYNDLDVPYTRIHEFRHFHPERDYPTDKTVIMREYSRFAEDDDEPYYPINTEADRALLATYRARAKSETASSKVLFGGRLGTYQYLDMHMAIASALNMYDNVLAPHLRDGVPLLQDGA
Mtb betalactam: beta-lactam sensitization of Mtb H37Rv. M. tuberculosis H37Rv growth with meropenem, percent inhibition. inhibition, % at 25 µM. actives 0.27% (n = 330,000). AID 434955; call rule not given here;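 further: growth measured after seven days incubation then overnight dye step; 0% = bacteria only wells and 100% = bacteria with antibiotic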
Rv3671c inh: inhibits the M. tuberculosis serine protease Rv3671c. inhibition, % at 5.96 µM. P9WHR9. actives 0.048% (n = 320,000); in the data active means inhibition above about 38%;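 further: extracellular domain of Rv3671c used as enzyme; 0% = enzyme with DMSO and 100% = no enzyme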
GDH-TPI counter: counter-screen for M. tuberculosis FBA inhibitors: GDH-TPI coupled enzymes | GDH-TPI coupled enzyme counterscreen, NADH absorbance | inhibition, % at 4.8 µM | actives 1.2% (n = 360,000) | AID 588335; in the data active means inhibition above about 30%;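 further: 0% = DMSO wells and 100% = wells lacking the enzyme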
FBA Mtb inh: inhibits M. tuberculosis FBA enzyme | P9WQA3 | actives 2.3% (n = 360,000) | purified M. tuberculosis FBA, fluorescence read-out | inhibition, % at 1 µM; in the data active means inhibition above about 27%;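 further: 0% = vehicle and 100% = reference inhibitor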
Starred values were filed as active, the others as inactive; ? = inconclusive; / = not tested or not shown; + = active, no number.

SMILES | UGM FP inh | Mtb betalactam | Rv3671c inh | GDH-TPI counter | FBA Mtb inh
O=C1NC(=S)SC1=Cc1ccccc1Cl | / | / | / | 41.7* | 1.7
C=CCNC(=O)CSc1nnc(-c2cccc(S(=O)(=O)N3CCOCC3)c2)o1 | / | / | / | 8.2 | 3.8
CCOC(=O)c1cc2c(=O)n3ccccc3nc2n(CC2CCCO2)c1=NC(C)=O (stereo not drawn) | -0.4 | 7.9 | -13.6 | 17.6 | /
O=C(c1ccc2c(c1)CCC2)N1CCN(Cc2c(F)cccc2Cl)CC1 | / | / | / | -14.3 | 1.2
COc1ccc(-c2ccc(SCC(=O)NC3CCCC3)nn2)cc1OC | 0.1 | ? | -2.1 | 10.9 | 3.0
COc1ccccc1Oc1c(C)oc2c(CN(C)C)c(O)ccc2c1=O | 4.4 | -1.9 | -30.7 | 23.3 | +
N#C/C(=C\c1ccco1)C(=O)NCC1CCCO1 (stereo not drawn) | -1.1 | -3.4 | -9.0 | 45.8* | -0.3
Cc1c(Cl)c(=O)oc2cc(OC(C)C)ccc12 | 0.4 | -3.0 | -11.0 | 25.4 | +
Cc1nn(Cc2ccccc2)c(C)c1NC(=O)CCCn1nc([N+](=O)[O-])cc1C | -1.8 | -2.7 | 7.3 | -5.1 | -1.0
COc1ccccc1N1CCN(C(=S)Nc2ccccc2)CC1 | -2.6 | 0.9 | -3.4 | -4.1 | -4.2
CCOC(=O)c1sc(=S)n(C)c1NC(=O)c1ccc(C(C)(C)C)cc1 | -0.4 | 92.3 | -3.8 | 40.7* | -0.2
Cc1ccc(Cl)cc1NC(=O)CON=C(N)c1ccccc1 | / | / | / | 9.1 | 5.7
COc1cc(/C=C(/C#N)C(=O)c2c(C)[nH]c3ccccc23)ccc1OCC#N | -2.1 | 0.6 | -2.4 | 37.7* | 2.6
O=C1C(Cl)=C(N2CCOCC2)C(=O)N1c1ccccc1Cl | 1.1 | 94.5 | -16.1 | 36.0* | -1.2
O=C(CCC(=O)Nc1cccc([N+](=O)[O-])c1)N/N=C/c1cccs1 | 1.8 | 0.7 | / | 15.5 | -4.0
CCOC(=O)c1sc2nc(CC(=O)OC)nc(N3CCN(c4ccccn4)CC3)c2c1C | 3.0 | 85.7 | -3.9 | 16.7 | 1.9
CCOC(=O)CN(c1ccccc1)S(=O)(=O)c1ccc(F)cc1 | 1.0 | -1.0 | -5.6 | -0.6 | -1.0
Cc1c(N/C=C/C(=O)C(F)(F)F)c(=O)n(-c2ccccc2)n1C | 0.5 | -2.4 | -5.7 | 11.2 | -0.4
CC1(c2nnc(-c3ccccc3)o2)CC(c2ccc([N+](=O)[O-])cc2)=NO1 (stereo not drawn) | 2.3 | -5.3 | -4.5 | -0.9 | -1.7
O=C(CN(c1ccc(F)cc1)S(=O)(=O)c1ccccc1)Nc1ccccc1C(=O)O | -0.7 | -5.5 | -6.6 | 0.6 | 5.3
OCCN(CCO)c1ccc(C(c2ccccc2Cl)c2ccc(N(CCO)CCO)cc2Cl)c(Cl)c1 | / | 1.7 | 18.9 | 15.0 | -1.5
c1ccc(COc2ccc(OCCN3CCCCC3)cc2)cc1 | 0.1 | -2.1 | 1.4 | 9.9 | -0.1
N=c1c(C(=O)NC2CCCCC2)cc2c(=O)n3ccccc3nc2n1CC1CCCO1 (stereo not drawn) | 1.8 | -5.0 | 2.1 | 6.1 | +
CCOc1ccc2c(CC)cc(=O)oc2c1OCC | 2.5 | 7.0 | -0.4 | 3.8 | 12.1
CC(=O)c1ccc2ccccc2c1OC(=O)c1ccncc1 | / | / | / | 7.1 | 0.3
SMILES | UGM FP inh | Mtb betalactam | Rv3671c inh | GDH-TPI counter | FBA Mtb inh
COCCCNC(=O)COc1cc2c(c3oc(=O)c(C)c(C)c13)CCC(C)(C)O2 | 5.6 | -1.1 | 5.9 | 7.1 | +
Cc1ccc(/C=C/C(=O)Nc2nnc(C)s2)o1 | 1.2 | -4.1 | -2.4 | 32.0* | 1.9
COC(=O)c1cc(OC)c(OC)cc1NC(=S)Nc1cccc(Cl)c1 | -1.2 | -1.5 | -0.9 | 4.7 | -7.3
C[n+]1cccc(C(=O)Nc2ccccc2)c1 | -0.6 | -4.3 | -5.5 | -4.3 | -0.7
O=C(/C=C/c1cccs1)Nc1nc(-c2ccccc2)cs1 | -0.4 | ? | -27.6 | 9.8 | 1.0
CC1Cc2cc(/C(O)=C3/C(=O)C(=O)N(CCCn4ccnc4)C3c3ccc(F)cc3)ccc2O1 (stereo not drawn) | 4.9 | -3.2 | 2.8 | 31.7* | 2.3
O=C(Nc1nc2ccccc2[nH]1)c1ccc(S(=O)(=O)N2CCOCC2)cc1 | -0.8 | 2.9 | -4.5 | 39.0* | 3.6
CCCc1cc(=O)oc2c3c(cc(OCC(=O)NCc4ccncc4)c12)OC(C)(C)CC3 | 3.9 | 2.1 | -6.2 | 25.5 | +
CCC(=O)Nc1cccc(-c2nnc(-c3cccc(NC(=O)CC)c3)o2)c1 | 1.3 | -15.0 | -5.7 | 3.7 | 4.8
CC[C@@H](C)[C@H](N)C(=O)NC[C@H]1O[C@@H](n2cnc3c(N)ncnc32)[C@H](O)[C@@H]1O | / | / | / | 9.4 | 5.0
Cc1ccccc1CC(=O)Nc1ccc2c(c1)c(=O)n(C)n2-c1cccs1 | / | / | / | 0.4 | 0.8
N=c1c(C(=O)NC2CCCC2)cc2c(=O)n3ccccc3nc2n1C1CCCC1 | -0.5 | 1.1 | 1.2 | 14.0 | 122.7*
Cc1cc2oc(=O)c3c(c2cc1OCc1nn[nH]n1)CCCC3 | 3.6 | -3.3 | -7.7 | 14.1 | 14.8
COc1cc(/C=C2\CC/C(=C\c3cc(OC)c(O)c(OC)c3)C2=O)cc(OC)c1O | 17.3* | 12.8 | -29.0 | 15.5 | -9.3
Cc1c(C(=O)NCc2ccc([N+](=O)[O-])cc2)sc(=O)n1Cc1ccc2c(c1)OCO2 | / | / | / | 9.1 | 0.3
O=C(c1cc2c(s1)-c1ccccc1OC2)N1CCCC1 | 0.2 | 0.3 | -2.5 | 26.7 | +
Cc1cc(=O)oc2c3c(cc(OCC(=O)NCc4ccccc4)c12)OC(C)(C)CC3 | 1.8 | -3.5 | -8.0 | 27.4 | 150.2*
Cn1ccc2c(-c3ccc(C(C)(C)C)cc3)cc3c(c21)C1CCC3O1 (stereo not drawn) | / | / | / | / | 11.4
O=C(COC(=O)/C=C/c1ccc(Cl)c(Cl)c1)NC1CCS(=O)(=O)C1 (stereo not drawn) | -0.6 | -6.3 | -0.1 | -4.0 | -0.7
CC1(C)Cc2c(sc(NC(=O)Cc3ccccc3)c2C#N)C(C)(C)N1 | / | / | / | 15.9 | -0.6
Cc1cc(O)ccc1C1(c2ccc(O)cc2C)OC(=O)c2ccccc21 | 0.7 | -1.2 | -10.2 | 1.9 | -1.2
O=S(=O)(c1cc(Cl)ccc1Cl)N1CC2CCCN2c2ccc(C(F)(F)F)cc21 (stereo not drawn) | 0.3 | 5.2 | 1.5 | 7.7 | 0.6
CCCCCn1c(=NC(=O)c2ccco2)c(C(=O)OCC)cc2c(=O)n3ccccc3nc21 | 2.4 | 7.8 | -9.2 | 10.3 | 144.4*
O=C(COc1ccccc1-c1ccccc1)N/N=C/c1ccccn1 | 0.0 | 3.2 | -2.8 | 4.1 | 0.6
COc1ccccc1/C=C(\NC(=O)c1ccc(OC)c(OC)c1)C(=O)Nc1ccc([N+](=O)[O-])cc1 | 1.5 | -6.2 | -24.7 | 35.6* | 0.4
CC(=O)c1cccc(NC(=O)/C(=C\c2cccnc2)NC(=O)c2ccccc2)c1 | 0.8 | -8.3 | 2.2 | 2.3 | -0.5
Cc1c(OCC(=O)NCc2ccncc2)ccc2c3c(c(=O)oc12)CCCC3 | -1.9 | -1.2 | 11.5 | 3.0 | 9.2
Cc1c(C(=O)/C=C/N(C)C)nnn1-c1ccc(F)c(Cl)c1 | 1.3 | -1.7 | -3.1 | 34.7* | 1.2
CCn1c(NCCCO)nc2c(c1=O)C(C)(CC)Cc1ccccc1-2 (stereo not drawn) | 1.1 | -0.5 | -3.5 | 19.0 | 154.6*
COc1ccc([C@H]2CC(=O)C=C(c3cc4ccccc4s3)C2)cc1OC | 0.4 | 6.6 | -4.9 | 32.6* | 0.4
